Assay outcomes from PubChem BioAssay.
GDH-TPI counter – counter-screen for M. tuberculosis FBA inhibitors: GDH-TPI coupled enzymes. GDH-TPI coupled enzyme counterscreen, NADH absorbance. inhibition, % at 4.8 µM. 360,000 tested, 1.2% active. AID 588335; in the data active means inhibition above about 30%;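 further: 0% = DMSO wells and 100% = wells lacking the enzyme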
Mtb UGM inh – inhibitors of M. tuberculosis UDP-galactopyranose mutase. 320,000 tested, 0.06% active. P9WIQ1. inhibition, % at 10 µM. purified UGM, fluorescence polarization probe displacement; in the data active means inhibition above about 10%, passing the limit was not always enough
Mtb bLac sens – beta-lactam sensitization of Mtb H37Rv; M. tuberculosis H37Rv growth with meropenem, percent inhibition; inhibition, % at 25 µM; 330,000 tested, 0.27% active; AID 434955; call rule not given here;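 further: growth measured after seven days incubation then overnight dye step; 0% = bacteria only wells and 100% = bacteria with antibiotic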
FadD28 FP inh – blocks FadD28 binding to the bisubstrate probe; fluorescence polarization; inhibition, % at 12.5 µM; 360,000 tested, 0.22% active; AID 588549; in the data active means inhibition above about 8.5%, passing the limit was not always enough
Mtb FBA inh – Mtb fructose-bisphosphate aldolase inhibition | P9WQA3 | purified M. tuberculosis FBA, fluorescence read-out | inhibition, % at 1 µM | 360,000 tested, 2.3% active | AID 588726; in the data active means inhibition above about 27%;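 further: 0% = vehicle and 100% = reference inhibitor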
Target sequence (P9WQA3 whole entry, looked up): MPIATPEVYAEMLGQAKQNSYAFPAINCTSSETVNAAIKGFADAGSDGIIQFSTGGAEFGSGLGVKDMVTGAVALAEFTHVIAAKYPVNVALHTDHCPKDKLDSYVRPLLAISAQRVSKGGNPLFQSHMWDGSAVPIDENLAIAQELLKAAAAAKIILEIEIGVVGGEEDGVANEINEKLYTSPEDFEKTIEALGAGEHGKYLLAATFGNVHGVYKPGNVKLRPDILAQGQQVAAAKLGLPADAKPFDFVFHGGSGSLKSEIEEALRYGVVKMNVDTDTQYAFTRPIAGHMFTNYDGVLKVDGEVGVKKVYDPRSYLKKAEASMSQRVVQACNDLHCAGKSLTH
Rv3671c inh – inhibits the M. tuberculosis serine protease Rv3671c | inhibition, % at 5.96 µM | AID 2606 | 320,000 tested, 0.048% active | P9WHR9; in the data active means inhibition above about 38%;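 further: extracellular domain of Rv3671c used as enzyme; 0% = enzyme with DMSO and 100% = no enzyme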
* marks the source's active call; other numbers are inactive results. Only some compounds are listed: those with a hit (about 3.7% of all), similar ones and a draw of the others.

What do the screens show for `CCc1cc(=O)oc2c(CN3CCN(C)CC3)c(O)ccc12`?
GDH-TPI counter: 18; Mtb UGM inh: 1; Mtb bLac sens: -4; FadD28 FP inh: 0; Mtb FBA inh: active; Rv3671c inh: 1

What do the screens show for `CS(=O)(=O)Nc1ccc(-c2cn3cccnc3n2)cc1`?
GDH-TPI counter: 16; Mtb UGM inh: -2; Mtb bLac sens: -4; FadD28 FP inh: 1; Mtb FBA inh: 115*; Rv3671c inh: 3

How did Cc1c(C)c2c(OCC(=O)NC3CC3)cc3c(c2oc1=O)CCC(C)(C)O3 do in these assays?
GDH-TPI counter: 13; Mtb UGM inh: 2; Mtb bLac sens: 4; FadD28 FP inh: -1; Mtb FBA inh: active; Rv3671c inh: -5

Results for CSC(=NS(=O)(=O)c1ccc(N)cc1)NS(=O)(=O)c1cccs1 ?
GDH-TPI counter: 5; FadD28 FP inh: 17*; Mtb FBA inh: 1

Results for Cc1ccc(-c2nc(S(=O)(=O)c3ccc(C)cc3)c(SCC(N)=O)o2)cc1 ?
GDH-TPI counter: -9; Mtb UGM inh: 1; Mtb bLac sens: -5; FadD28 FP inh: -7; Mtb FBA inh: -1; Rv3671c inh: -7

What do the screens show for `CC(=O)c1ccc(Nc2cc(C)nc3c(C)cccc23)cc1`?
GDH-TPI counter: 19; Mtb UGM inh: 2; Mtb bLac sens: 5; FadD28 FP inh: -4; Mtb FBA inh: -3; Rv3671c inh: -5

How did CC1=C(C(=O)Nc2ccc(F)cc2)C(c2ccncc2)C2=C(CCCC2=O)N1 (configuration not stated) do in these assays?
GDH-TPI counter: 13; Mtb UGM inh: -1; Mtb bLac sens: -2; FadD28 FP inh: -2; Mtb FBA inh: 4; Rv3671c inh: -10

Results for O=C(O)CCc1nn2c3ccccc3n(CC(=O)O)c2nc1=O ?
GDH-TPI counter: 19; Mtb UGM inh: -4; Mtb bLac sens: 7; FadD28 FP inh: -2; Mtb FBA inh: 24; Rv3671c inh: -8

Results for COc1ccccc1/C=C/C=N/NC(=O)CN1CCN(S(=O)(=O)c2ccc(C)cc2)CC1 ?
GDH-TPI counter: 33*; Mtb UGM inh: 0; Mtb bLac sens: 0; FadD28 FP inh: -9; Mtb FBA inh: -5; Rv3671c inh: 3

Results for CC(C)OC(=O)C(C)Nc1n[nH]c(=S)[nH]c1=O (configuration not stated) ?
GDH-TPI counter: 9; FadD28 FP inh: 1; Mtb FBA inh: 6

Results for O=C1/C(=C/c2cccnc2)Oc2cc(OS(=O)(=O)c3ccc(Cl)cc3)ccc21 ?
GDH-TPI counter: 3; Mtb UGM inh: 0; Mtb bLac sens: 45; FadD28 FP inh: 1; Mtb FBA inh: 1; Rv3671c inh: -2

How did COc1cc(/C=N/Nc2cc(C)nc(NS(=O)(=O)c3ccccc3)n2)ccc1O do in these assays?
GDH-TPI counter: 54*; Mtb UGM inh: 4; Mtb bLac sens: 0; FadD28 FP inh: 0; Mtb FBA inh: 0; Rv3671c inh: 2

Results for Cc1cc(C)c(C(=O)CC(=O)c2cccnc2)c(C)c1 ?
GDH-TPI counter: 23; FadD28 FP inh: -1; Mtb FBA inh: 3

What do the screens show for `COCC(=O)N(C)C[C@H]1Oc2ncc(Br)cc2C(=O)N([C@@H](C)CO)C[C@H]1C`?
GDH-TPI counter: 1; FadD28 FP inh: -2; Mtb FBA inh: -2

How did CCCC(=O)Oc1ccc2c(C)cc(=O)oc2c1 do in these assays?
GDH-TPI counter: 5; Mtb UGM inh: 0; Mtb bLac sens: 79; FadD28 FP inh: -3; Mtb FBA inh: active; Rv3671c inh: 2

Results for COc1cc(OC)c(OC)cc1/C=C1\Oc2cc(OCC(=O)N3Cc4ccccc4C[C@H]3C(=O)O)ccc2C1=O ?
GDH-TPI counter: 6; Mtb UGM inh: -7; Mtb bLac sens: -4; FadD28 FP inh: 12*; Mtb FBA inh: -11; Rv3671c inh: -12

Results for CCN(CC)C(=O)C1=C(C)N(Cc2ccc(C(C)(C)C)cc2)C(=O)C(CC(=O)NCCN2CCOCC2)C1 (configuration not stated) ?
GDH-TPI counter: 13; FadD28 FP inh: -1; Mtb FBA inh: -1

What do the screens show for `COc1cc(/C=C2\SC(=S)N(NC(=O)c3ccccc3O)C2=O)ccc1O`?
GDH-TPI counter: 8; Mtb UGM inh: -25; Mtb bLac sens: 0; FadD28 FP inh: 11*; Mtb FBA inh: -13; Rv3671c inh: -114

What do the screens show for `CSc1nc2c([nH]1)c(=S)n(C)c(=O)n2C`?
GDH-TPI counter: 34*; FadD28 FP inh: 0; Mtb FBA inh: 1

How did COC(=O)N/N=C/c1cn(Cc2ccc(F)cc2)c2ccccc12 do in these assays?
GDH-TPI counter: 7; Mtb UGM inh: 1; Mtb bLac sens: -1; FadD28 FP inh: -1; Mtb FBA inh: -1; Rv3671c inh: 6

Results for CC1=C([N+](=O)[O-])C(c2ccc(O)c(O)c2)NC(=O)N1 (configuration not stated) ?
GDH-TPI counter: 12; Mtb UGM inh: -3; Mtb bLac sens: 3; FadD28 FP inh: -1; Mtb FBA inh: 5; Rv3671c inh: 1

How did CN(C)c1ccc(/C=N/NC(=O)c2ccc(Cl)cc2)cc1 do in these assays?
GDH-TPI counter: 31*; Mtb UGM inh: -4; Mtb bLac sens: 8; FadD28 FP inh: 2; Mtb FBA inh: 1; Rv3671c inh: 6

What do the screens show for `NC(=S)N=Nc1c(O)[nH]c2c(Cl)cc(Cl)cc12`?
GDH-TPI counter: 37*; FadD28 FP inh: 2; Mtb FBA inh: -4

Results for COc1cccc(NC(=O)CN(C)CC(=O)c2c(C)[nH]c3ccccc23)c1 ?
GDH-TPI counter: 5; Mtb UGM inh: 1; Mtb bLac sens: -3; FadD28 FP inh: -5; Mtb FBA inh: -2; Rv3671c inh: -15

What do the screens show for `CC(=O)c1ccc(Nc2nc(C(N)Cc3ccc(Cl)cc3)cs2)cc1` (configuration not stated)?
GDH-TPI counter: 19; FadD28 FP inh: -2; Mtb FBA inh: 3

What do the screens show for `CCCCCCCCCCCCCCCCn1cc[n+](CC(C)=O)c1`?
GDH-TPI counter: -10; FadD28 FP inh: 36*; Mtb FBA inh: -1

What do the screens show for `Cn1cncc1C#Cc1ccc2cc(CCCO)oc(=O)c2c1`?
GDH-TPI counter: 34*; Mtb UGM inh: 0; Mtb bLac sens: 0; FadD28 FP inh: -1; Mtb FBA inh: 47*; Rv3671c inh: 10

What do the screens show for `COc1ccc(OC)c2c1sc(=NC(=O)c1ccco1)n2C`?
GDH-TPI counter: 34*; Mtb UGM inh: -5; Mtb bLac sens: 2; FadD28 FP inh: -2; Mtb FBA inh: 0; Rv3671c inh: -16

What do the screens show for `COc1ccc(/C=C/c2nnc(NC(=O)C(C)(C)C)s2)cc1`?
GDH-TPI counter: 52*; Mtb UGM inh: 0; Mtb bLac sens: 58; FadD28 FP inh: -1; Mtb FBA inh: 9; Rv3671c inh: 1

Results for N#Cc1nc(-c2ccccc2F)oc1NC1CCCCC1 ?
GDH-TPI counter: 0; Mtb UGM inh: 1; Mtb bLac sens: 3; FadD28 FP inh: -2; Mtb FBA inh: 175*; Rv3671c inh: -4
